Measured values: PubChem BioAssay (Tox21)
Inconclusive results are not listed. Values without a mark were called inactive. Calls of active or inactive are those of the source. Calls follow the shape of the dose curve; as a rule, active = well fitted cell-killing curve with a large enough effect in the repeat runs; inconclusive = weak or mixed curves, or effect the other way; inactive = flat fitted curve, though single readings scatter.

Assay: cAMP Responsive Elements (CRE) small molecule agonists, cell-based qHTS assay: qHTS cell viability counter screen (AID 2060914); also: nearly all actives have a fitted effect of over 50% in size
Conditions: CRE-bla HEK293T viability, CellTiter-Glo luminescence, 5 h; series mostly up to 92.4 µM; activity change, negative = cytotoxicity: at the top concentration
Summary of the method: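 Luminescence read-out (CellTiter-Glo, 30 min RT) of ATP-based viability in CRE-bla HEK 293T cells, run in the same wells as the β-lactamase reporter assay after 3 h compound treatment at 37 °C.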
% is scaled to controls: 0 for no effect and ±100 for the full control effect.

Point of comparison: `CC(C)(CC(=O)O)C(=O)O`, “activity change, negative = cytotoxicity” value 4.29%. Against it:
- CCNc1cc(O)ccc1C — higher, 4.68%
- CCOC(OCC)OCC — lower, 0.558%
- CC(COc1ccc(C(C)(C)C)cc1)OS(=O)OCCCl (stereo not given) — higher, 23.7%
- CC(C)N(c1ccccc1)C(C)C — lower, -3.12%
- O=C(O)CCSSCCC(=O)O — higher, 13.5%
- C[C@]12C(=O)OC(=O)[C@H]1[C@H]1C=C[C@@H]2C1 — lower, -1.84%
- OC1CCC(C2CCCCC2)CC1 (stereo not given) — lower, -7.62%
- Cc1ccccc1S(N)(=O)=O — lower, 3.77%
- C/C=C/C(=O)CCCC — lower, -1.06%
- CC(CN)CCCN (stereo not given) — lower, -17.7%
- CC(C)(O)c1ccc(CNC(=O)c2cccnc2Oc2ccc3nonc3c2)cc1 — lower, 3.26%
- CCCCCCCCC=O — lower, -1.93%
- CCO/C=C1\N=C(c2ccccc2)OC1=O — higher, 5.33%
- CC(C)C(C)C — lower, 2.5%
- C=CCCCCCCCCC(=O)O — lower, -18%
- COc1cc(C=O)ccc1OC(=O)C(C)C — lower, 3.93%
- COC(=O)CCCCCCCCC(=O)OC — higher, 9.56%
- Nc1ccc(S(=O)(=O)O)cc1 — higher, 11.1%
- CCO[Si](CCCS)(OCC)OCC — lower, 0.369%

In the case of `c1cc(N(CC2CO2)CC2CO2)ccc1OCC1CO1` (stereo not given), the Potency was “inactive”.
With `CC(O)COc1ccccc1` (stereo not given) the Potency was “inactive”.
With `CCCSc1ccc2nc(NC(=O)OC)[nH]c2c1` the Potency was “inactive”.
For `CC[C@]12CCCN3CCc4c(n(c5ccccc45)[C@@](O)(C(=O)OC)C1)[C@@H]32`, the Potency was “inactive”.
For `Cc1ccc2c(n1)Oc1ccc(C(C)C(=O)OCC(=O)N(C)C)cc1C2` (stereo not given), the Potency was “inactive”.
In the case of `Cc1c(C(=O)O)c(O)cc2c1C(=O)c1c(O)c([C@@H]3O[C@H](CO)[C@@H](O)[C@H](O)[C@H]3O)c(O)c(O)c1C2=O`, the Potency was “inactive”.
For `CC(=O)NS(=O)(=O)c1ccc(N)cc1`, the Potency was “inactive”.
For `CCc1cccc(C)c1N`, the Potency was “inactive”.

Point of comparison: `CC(N=C(NC#N)Nc1ccncc1)C(C)(C)C` (stereo not given), “activity change, negative = cytotoxicity” value 1.43% [at 42.5 µM]. Against it:
- COc1cc2nc(Cl)nc(N)c2cc1OC — higher, 11.6% [at 42.5 µM]
- O=C1c2ccccc2S(=O)(=O)N1CCCCN1CCN(c2ncccn2)CC1 — higher, 2.34% [at 42.5 µM]
- CC(C)(C)NCC(O)c1cc(O)cc(O)c1 (stereo not given) — lower, -4.44% [at 42.5 µM]
- Cc1ncc([N+](=O)[O-])n1CC(C)O (stereo not given) — lower, -4% [at 42.5 µM]
- C[C@H]1[C@H]2CC[C@H]3[C@@H]4CC=C5C[C@@H](N(C)C)CC[C@]5(C)[C@H]4CC[C@]23CN1C — lower, -2.26% [at 42.5 µM]
- C#Cc1cccc(Nc2ncnc3cc(OCCOC)c(OCCOC)cc23)c1 — higher, 9.26% [at 42.5 µM]
- Cc1ccnc(NS(=O)(=O)c2ccc(N)cc2)n1 — higher, 7% [at 42.5 µM]
- CC(C)NC[C@@H](O)COc1ccc(CC(N)=O)cc1 — lower, 1.12% [at 42.5 µM]
- CCCCCCCCc1ccc(Nc2ccc(CCCCCCCC)cc2)cc1 — higher, 1.72% [at 42.5 µM]
- CC(=O)O[C@H]1CC[C@@]2(C)C(=CC[C@@H]3[C@@H]2CC[C@]2(C)C(C(C)=O)=CC[C@@H]32)C1 — lower, -0.787% [at 42.5 µM]
- COc1cc2c(cc1OC)CN(C(=O)[C@H](C)N[C@@H](CCc1ccccc1)C(=O)O)[C@H](C(=O)O)C2 — lower, 0.194% [at 42.5 µM]
